An excerpt weighted towards active compounds, which were near 10% of everything screened.
HEK293 tox: Cytotoxic Profiling in HEK 293 Cell Line of Diverse Libraries Using Quantitative High-Throughput Screening | HEK 293 viability, ATP luminescence (CellTiter-Glo), 48-72 h | Potency, µM (doses to about 115 µM), without a hit: at the highest dose activity change, negative = cytotoxicity, usual class: inhibitors | actives 6.6% (n = 94,000) | AID 1345083, 2018; further: nearly all actives have a fitted effect of over 60% in size
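Viability of HEK 293 cells, plated at 250 cells/well, was judged by cellular ATP after compound treatment for 48 or 72 hr. Luminescence was imaged 10 min after CellTiter-Glo addition at room temperature.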
3T3 cytotox: Cytotoxic Profiling in NIH 3T3 Cell Line of Diverse Libraries Using Quantitative High-Throughput Screening; NIH 3T3 viability, CellTiter-Glo ATP luminescence, 48-72 h; Potency, µM (top dose mostly 96.7 µM), without a hit: top-dose activity change, negative = cytotoxicity, actives largely listed as inhibitors; actives 4.3% (n = 94,000); AID 1345082, 2018; further: nearly all actives have a fitted effect of over 55% in size
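Cytotoxicity is measured as loss of cellular ATP: NIH 3T3 cells (400/well) are exposed to compound for 48 or 72 hr at 37 °C, then CellTiter-Glo luminescence is imaged after 10 min at room temperature.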
NPR1 antag: Natriuretic polypeptide receptor (hNpr1) antagonism - Primary qHTS | Atrial natriuretic peptide receptor 1 (Homo sapiens), P16066 | HEK293 hNpr1 GloSensor cGMP, ANP-stimulated luminescence | Potency, µM (series often up to 46.3 µM), for the others: at the top dose activity change, negative = inhibition, usual class: inhibitors | actives 1.6% (n = 76,000) | AID 1347048, 2019; calls by dose curve; further: nearly all actives have a fitted effect of over 60% in size
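HEK293 cells stably expressing human Npr1 and cGMP GloSensor pGS-40F, loaded 2 h with 2% GloSensor reagent, given compound 30 min at room temperature. Luminescence read before and 20 min after 0.1 nM hNppA.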
FLuc inh: Firefly luciferase inhibition profiling of diverse chemical library using quantitative high-throughput screening; actives 2.5% (n = 76,000); purified P. pyralis luciferase, luminescence, biochemical; Potency, µM (top dose mostly 115 µM), actives largely listed as inhibitors; further: nearly all actives have a fitted effect of over 65% in size
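Purified 10nM P. pyralis luciferase with 10uM D-luciferin and 10uM ATP in 50mM Tris acetate pH 7.5, 10mM Mg acetate, 0.01% Tween-20, 0.05% BSA. qHTS titration; luminescence read by CCD imager.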
GPT2 inhibitor: Primary qHTS assay for inhibitors of Glutamate pyruvate transaminase 2 (GPT2). actives 0.25% (n = 100,000). Potency, µM (top dose mostly 57.7 µM), for the others: at the highest dose activity change, negative = inhibition, usual class: inhibitors. AID 1671188, 2021. Alanine aminotransferase 2 (Homo sapiens), Q8TD30. Recombinant GPT2, coupled pyruvate oxidase/HRP Amplex Red fluorescence; further: nearly all actives have a fitted effect of over 60% in size
Target sequence (Q8TD30 whole entry, looked up): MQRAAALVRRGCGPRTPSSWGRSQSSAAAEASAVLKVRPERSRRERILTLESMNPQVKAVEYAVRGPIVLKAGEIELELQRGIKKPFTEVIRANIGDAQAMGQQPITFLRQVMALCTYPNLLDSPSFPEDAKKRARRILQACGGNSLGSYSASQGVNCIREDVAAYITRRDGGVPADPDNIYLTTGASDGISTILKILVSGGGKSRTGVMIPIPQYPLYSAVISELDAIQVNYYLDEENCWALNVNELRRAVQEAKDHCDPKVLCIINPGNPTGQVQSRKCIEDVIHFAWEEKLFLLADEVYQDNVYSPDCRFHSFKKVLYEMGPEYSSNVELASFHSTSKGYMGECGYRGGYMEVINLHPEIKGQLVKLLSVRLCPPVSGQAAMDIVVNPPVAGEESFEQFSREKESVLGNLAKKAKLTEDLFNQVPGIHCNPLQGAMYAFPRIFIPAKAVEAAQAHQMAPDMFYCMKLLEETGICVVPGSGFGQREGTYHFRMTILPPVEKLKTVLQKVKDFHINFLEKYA
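Fluorescence of coupled pyruvate oxidase/HRP/Amplex Red system (50uM Amplex, 30 min, dark) reports pyruvate formed by GPT2. Enzyme reaction: 10ng/uL GPT2, 2mM L-alanine, 250uM a-KG, 30 min room temperature, pH 7.5; 50uM AOA control.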
Active calls of the source: *; i = inactive; ? = inconclusive; / = no result shown; ! = not confirmed by another sample; [ ] = another dose, or the depositor's remark. Unless noted, the call rests on the fitted dose curve; in most records, active means well fitted curve in the direction sought with a large enough effect; inconclusive means small, poorly fitted or top-dose-only effect, or another doubt; inactive means no such curve, though single readings can be large; an effect the other way counts as inactive or inconclusive. On the % scale 0 is the no-effect control and ±100 the full control effect; potency means the concentration at half of the fitted maximal effect.

SMILES	HEK293 tox	3T3 cytotox	NPR1 antag	FLuc inh	GPT2 inhibitor
Cc1cc(=O)n(CC(=O)Nc2ccc(C(C)C)cc2)c(N2CCN(c3ccccc3)CC2)n1	?	31.6µM*	-1.1%	i	2.6%
COc1ccccc1CN1CC[C@H](c2nnc(Cc3c[nH]c4ccccc34)o2)C1	89.1µM*	?	-0.8%[70.6 µM]	i	1.5%[88.5 µM]
CNC(=O)CCC[C@@H]1[C@H]2CCCN3CCC[C@@H](CN1C(=O)CCOC)[C@@H]23	-0.6%	4.1%	2.3%	i	i
CCS(=O)(=O)N1CCC(Cc2ncc(C)n2Cc2ccccc2)C1 (stereo not drawn)	0.0%	1.0%	0.8%	i	i
O=C(c1nc2cccnc2n(CCc2ccccc2)c1=O)N1CCN(C(=O)C2CCCC2)CC1	0.6%	-29.4%	/	/	-0.1%
Cc1c(F)cccc1NC(=O)N1CCCC(c2noc(COc3ccccc3)n2)C1 (stereo not drawn)	?	?	-25.1%	11.2µM*	-29.3%
O=C(NCc1cccnc1)C1CCCCN1Cc1ccc(-c2ccsc2)cc1 (stereo not drawn)	?	?	/	/	i
Cn1ncc2c(C(=O)NCc3ccc(F)c(F)c3)cc(-c3ccsc3)nc21	?	?	/	/	i
CN(Cc1ccco1)C(=O)c1ccc(-c2ccc(N3CCCCCC3)nc2)cc1	39.8µM*	?	?	?	i
COC1CN(c2cccc(F)c2)C12CCN(C(=O)NC1CCCCC1)CC2 (stereo not drawn)	44.7µM*	?	1.8%	i	i
Cn1cccc1C(=O)N1CC(n2cc(C(=O)N3CCOCC3)nn2)C1	0.9%	-7.1%	/	/	i
Cc1ccc(-c2cc3c(=O)n(CCNC(=O)Cc4ccccc4Cl)ccn3n2)cc1C	?	-18.4%	-15.6%	i	-2.5%
O=S(=O)(Cc1ccccc1)N[C@H]1CO[C@H]2[C@@H]1OC[C@@H]2Nc1nccc(-c2cccc(F)c2)n1	31.6µM*	?	?	i	-7.6%
O=C(Cc1c[nH]c2ncc(-c3cccnc3)cc12)NC1CCC1	?	28.2µM*	9.6%[70.6 µM]	i	-9.9%[88.5 µM]
Cc1noc(C)c1-c1cc2c(cc(-c3ccccc3)n2C)c(N2CCOCC2)n1	56.2µM*	31.6µM*	-0.3%[70.6 µM]	i	0.9%[88.5 µM]
CN(C)c1nccnc1OC1CCN(C(=O)C2CCCCC2)C1 (stereo not drawn)	?	-8.1%	2.6%	?	i
CC(C)(Oc1nn(Cc2cccc(Cl)c2)c2ccccc12)C(=O)NCCCn1ccnc1	50.1µM*	31.6µM*	?	i	1.6%
Cc1cc(C)n(CCc2c(-c3ccccc3)ncn2CCCc2cccnc2)n1	0.7%	50.1µM*	0.0%	i	1.1%[11.5 µM]
COC(=O)N1CCCC(N2C(=O)c3c(c(C)nn3-c3ccccc3)C2C)C1 (stereo not drawn)	?	-26.0%	/	/	/
O=C(NCC1CCN(c2cc(-c3ccc(F)cc3)[nH]n2)CC1)c1cc(C2CC2)[nH]n1	?	?	-27.0%	?	?
Cc1csc(Nc2ccc3c(n2)CN(Cc2ccc(F)cc2)C(=O)CO3)n1	8.91µM*	?	?	i	i
CN(Cc1cccc2cnccc12)C(=O)COc1ccc(Cl)cc1Cl	44.7µM*	?	?	i	-28.5%
COc1ccc(-c2ccc3nc(-c4ccccc4Cl)oc3c2)c(OC)c1OC	?	?	1.1%	?	2.5%
O=C1Cc2c(-c3ccccc3)n[nH]c2CN1CCOc1ccccc1	-7.0%[172 µM]	?	12.6µM*	?	-5.6%[88.5 µM]
CN(C)CCCOc1nn(Cc2ccccc2)c2ccccc12	/	/	/	/	1.26µM*!
SMILES	HEK293 tox	3T3 cytotox	NPR1 antag	FLuc inh	GPT2 inhibitor
C#CCNC(=O)c1cccc(-c2ccc(OC)nn2)c1	-7.9%[172 µM]	?	/	/	/
Cc1ccccc1-c1[nH]nc2ncc(-c3cn[nH]c3)nc12	?	?	0.0%[70.6 µM]	i	-11.5%[88.5 µM]
COc1ccc(C(=O)N(CC2CC2)CC2CN(C(=O)Nc3ccccc3)CCO2)cc1OC (stereo not drawn)	28.2µM*	?	0.7%	i	i
COc1ccc(-c2cc(-c3cccc(CO)c3)cn3cncc23)cc1	79.4µM*	56.2µM*	-20.4%[70.6 µM]	i	i
COC1CN(c2cccc(F)c2)C12CCN(C(=O)CCCc1ccccc1)CC2 (stereo not drawn)	?	?	1.2%	i	-4.6%
COCCOc1cc(C)c2c(c1C)C[C@H](C(C)C(=O)NCc1cccs1)CC2 (stereo partly drawn)	50.1µM*	?	-12.6%[70.6 µM]	i	i
CC(C)C[C@@H]1N[C@H](C(=O)O)Cc2cn(CC3CCC3)c3cccc1c23	70.8µM*	79.4µM*	-10.5%[70.6 µM]	i	?
O=C(c1ccc(-c2cccs2)cc1)N1CCC(N[S+](=O)([O-])c2ccccc2)CC1	44.7µM*	?	/	/	i
CCN1c2cc(C(=O)Nc3cccc(F)c3)ccc2C(=O)N2CCCC21 (stereo not drawn)	?	?	1.6%	i	0.4%
O=C(Nc1ccc(Cl)cc1)N1CCN(CCCn2nc3n(c2=O)CCCC3)CC1	-6.2%	-15.5%	/	/	/
CCc1nc2c(c(-c3ccc(OC)cc3)n1)CCN(Cc1ccc(F)cc1)CC2	?	-6.5%	/	/	?
O=C(O)Cc1cccc(OCCCN(Cc2cccc(C(F)(F)F)c2Cl)CC(c2ccccc2)c2ccccc2)c1	/	/	/	/	24.3µM*
O=C(N1CCC2(CC1)CC(N(Cc1ccccc1)C1CC1)CCO2)C1(c2ccccc2)CC1 (stereo not drawn)	39.8µM*	44.7µM*	?	i	i
O=C(NCc1ccccc1)c1ccccc1OC1CN(Cc2ccc(F)cc2)C1	?	31.6µM*	-16.7%	i	1.2%
CCC(C)(C)C(=O)N1CCC2(CC1)CC(N(Cc1ccc(F)cc1)C1CC1)CCO2 (stereo not drawn)	44.7µM*	?	-8.2%	i	i
Cc1noc(C)c1S(=O)(=O)N1CCOC[C@H](Oc2ccc(C(F)(F)F)cc2)C1	63.1µM*	?	-20.9%[70.6 µM]	i	-9.3%[88.5 µM]
O=C(NC1CCN(Cc2ccc(-c3ccsc3)cc2)C1)c1ccc(Cl)cc1 (stereo not drawn)	-14.1%	-24.9%	/	/	-6.5%
